Test [1] is described as follows: NCI Yeast Anticancer Drug Screen. Data for the rad50 strain (AID 155).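 Also: 0% = growth of vehicle-only cultures of the same strain.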 The settings on record: S. cerevisiae rad50 strain growth inhibition; at 50.0 µM; hits give high values. A digest of the protocol:
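Growth of the mutant yeast was measured after compound exposure and referenced to vehicle-treated cultures.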

The nature of test [2]: NCI Yeast Anticancer Drug Screen. Data for the mec2-1 strain (AID 157). As to conditions: S. cerevisiae mec2-1 strain, at 50.0 µM, hits give high values. A digest of the protocol:
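mec2-1 yeast strain, carrying an alteration in DNA damage repair or cell cycle control, was exposed to compounds; growth inhibition was measured relative to vehicle-treated controls.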

Test [3] is described as follows: NCI Yeast Anticancer Drug Screen. Data for the sgs1 mgt1 strain (AID 161).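 Also: 0% = growth of cultures given vehicle only.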 The settings on record: S. cerevisiae sgs1 mgt1 strain, at 50.0 µM, hits give high values. A digest of the protocol:
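Compounds are added to genetically altered yeast, and growth is compared with cultures given vehicle alone to give percent inhibition.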

Test [4] is described as follows: NCI Yeast Anticancer Drug Screen. Data for the cln2 rad14 strain (AID 165).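 Also: 0% = growth equal to vehicle treated cultures.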 The settings on record: S. cerevisiae cln2 rad14 strain, at 50.0 µM, hits give high values. In outline:
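Yeast carrying cln2 and rad14 alterations (cell cycle control and DNA damage repair) were exposed to compounds. Growth inhibition was measured against vehicle-treated controls.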

The nature of test [5]: NCI Yeast Anticancer Drug Screen. Data for the bub3 strain (AID 167). As to conditions: S. cerevisiae bub3 mutant strain, at 50.0 µM, hits give high values. In outline:
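Whole-cell yeast assay. The mutant strain was incubated with compounds, and growth inhibition was determined by comparison with vehicle-treated cells.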

Test [6] can be described thus: NCI Yeast Anticancer Drug Screen. Data for the mlh1 rad18 strain (AID 175). The settings on record: S. cerevisiae mlh1 rad18 strain growth inhibition; at 50.0 µM; hits give high values. A digest of the protocol: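 Growth inhibition of the yeast strain was measured after compound exposure and expressed relative to vehicle-treated controls. The strain carries defined defects in DNA damage repair.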

About 79,000 compounds went through this panel and 15% of them were active in at least one assay; those are over-represented in the sample as a whole. Values without a mark were called inactive. The source made the active and inactive calls. Rule as the data show it: active = growth inhibition above about 70%; inactive = the rest.

Consider `CCCCCCCCCCCCCCCCSc1ccc(Br)cc1`, for which the growth inhibition in test [1] was 45%; in test [2], 7%; in test [3], 23.9%; in test [4] it was 1.8%; in test [5], 2.2%; in test [6] it was 21%.

Turning to `O=S1(=O)C2C=CC1CCCC2`, the growth inhibition was 3.35% in test [1]; -12.7% in test [2]; -6.9% in test [3]; -30.9% in test [4]; -11.6% in test [5]; 2.05% in test [6].

Take `CCOC(C)(C(=O)O)c1cccc2ccccc12` (stereo not given): the growth inhibition was -20.4% in test [1]; -11% in test [2]; -7.95% in test [3]; 0.4% in test [4]; -8.8% in test [5]; 14.8% in test [6].

Regarding `CCCCCCCC#CC1(CCCC)Sc2ccccc2N1C` (stereo not given), the growth inhibition in test [1] was 15.3%; in test [2] it was 6.15%; in test [3], 0.75%; in test [4], 8.05%; in test [5], 6.35%; in test [6], 19.8%.

Consider `C[n+]1cc(-c2ccccc2)cc(-c2ccccc2)c1`, for which the growth inhibition was 0.85% in test [1]; -3.35% in test [2]; -1.55% in test [3]; -29.8% in test [4]; -3.45% in test [5]; 6.85% in test [6].

In the case of `CCCCCCCCCC[n+]1cccc(C(N)=O)c1`, the growth inhibition is 3.7% in test [1]; -17.2% in test [2]; 13.8% in test [3]; 3.75% in test [4]; -1.05% in test [5]; 28.9% in test [6].

Consider `Cc1c(-c2nnc(-c3ccccc3)o2)c(=O)n(-c2ccccc2)n1C`, for which the growth inhibition in test [1] is -7.3%; in test [2], -6.6%; in test [3] it was -30.2%; in test [4], -27.1%; in test [5] it was -26.1%; in test [6], -21.6%.

For `CC(=O)OCC(OC(C)=O)C1(O)CCC2C3CCC4=CC(=O)CCC4(C)C3CCC21C` (stereo not given), the growth inhibition in test [1] is 98.4% (active); in test [2] it was 99% (active); in test [3] it was 98.5% (active); in test [4], 97.8% (active); in test [5], 98.3% (active); in test [6] it was 98.3% (active).

Consider `Cc1ccc(S(=O)(=O)OC2C3OC(C)(C)OC3OC2C2CSC(=S)S2)cc1` (stereo not given), for which the growth inhibition in test [1] was 0.3%; in test [2], -6.6%; in test [3], 10.1%; in test [4], -12.8%; in test [5], -25.3%; in test [6], 4%.

On to `CC(C)N=C(NC#N)NS(=O)(=O)c1cnccc1Nc1ccc(Cl)cc1`, for which the growth inhibition is -11.1% in test [1]; 18.8% in test [2]; -13% in test [3]; -1.9% in test [4]; -18.1% in test [5]; 24.8% in test [6].

For the compound `CCC(CO)NC(=O)c1cccnc1` (stereo not given), the growth inhibition in test [1] was -13.5%; in test [2], -8.3%; in test [3], -2.85%; in test [4], -19%; in test [5], -7.6%; in test [6] it was 2.25%.

As for `c1ccc2c(C3CO3)c3ccc4ccccc4c3cc2c1` (stereo not given), the growth inhibition is 99% (active) in test [1]; 99.5% (active) in test [2]; 99.5% (active) in test [3]; 98.8% (active) in test [4]; 99.2% (active) in test [5]; 99.2% (active) in test [6].

On to `CCOC(=O)Nc1c2ccccc2c(NC(=O)OCC)c2ccccc12`, for which the growth inhibition in test [1] was 30.2%; in test [2], 8.9%; in test [3], 1%; in test [4], 12.8%; in test [5], 15%; in test [6], -6%.

As to `O=c1ccc2c(-c3ccccc3O)c3ccc(O)cc3oc-2c1`, the growth inhibition is 91.8% (active) in test [1]; 78.4% (active) in test [2]; 85% (active) in test [3]; 86.9% (active) in test [4]; 88.5% (active) in test [5]; 95.5% (active) in test [6].

Regarding `Nc1ccc(Br)cc1C(=O)O`, the growth inhibition was 4.2% in test [1]; -1.15% in test [2]; -17.4% in test [3]; -3.2% in test [4]; 23.6% in test [5]; -3.3% in test [6].

With `S=C1Cc2c([nH]c3ccccc23)-c2ccccc2N1`, the growth inhibition in test [1] is -11.1%; in test [2], 26.6%; in test [3], -8.85%; in test [4] it was -3.9%; in test [5], 23.2%; in test [6], 2.45%.

Take `O=C(CNS(=O)(=O)c1ccccc1)c1ccc(Cl)cc1Cl`: the growth inhibition in test [1] was 31.6%; in test [2], 36.2%; in test [3], 53%; in test [4], 22.3%; in test [5], 54.5%; in test [6], 53.8%.

For the compound `O=c1oc2c(-c3c(O)c(=O)oc4ccccc34)cc(O)cc2s1`, the growth inhibition in test [1] was 10.3%; in test [2], 14.6%; in test [3], 22.9%; in test [4] it was 17.1%; in test [5] it was 10%; in test [6] it was 36%.

Consider `CN=C1Nc2ccc(Cl)cc2C(c2ccccc2)=NN1C`, for which the growth inhibition in test [1] is 10%; in test [2], -19.4%; in test [3], 2.9%; in test [4], 11.3%; in test [5], 6.85%; in test [6] it was -12.6%.

Consider `Cc1ccc(C)c(NC(=O)C(=O)C(C2C(C)CC(=O)C2CC(=O)O)[N+](=O)[O-])c1` (stereo not given), for which the growth inhibition in test [1] is 7.05%; in test [2], 10.9%; in test [3] it was -8.05%; in test [4], 10.8%; in test [5], 6.6%; in test [6], 1.7%.

Values taken from PubChem BioAssay (NCI).
